Screening results deposited in PubChem BioAssay by National Center for Advancing Translational Sciences (NCATS).
TDP1 cell noCPT: qHTS for Inhibitors of human tyrosyl-DNA phosphodiesterase 1 (TDP1): qHTS in cells in absence of CPT | DT40 Tdp1-/- hTDP1 cells, no CPT, ATP luminescence, 48 h | Potency, µM (top dose mostly 46.2 µM), inactives show at the top dose activity change, negative = growth inhibition, usual class: inhibitors | 420,000 tested, 15% active; further: potency means the concentration at half of the fitted maximal effect; nearly all actives have a fitted effect of over 55% in size
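Chicken DT40 Tdp1-/- cells stably complemented with human TDP1 were seeded at 400 cells/well with DMSO in place of 20 nM camptothecin. After compound pinning, cells grew at least 48 hr at 37 °C; viability read by CellTiter-Glo luminescence.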
HT1080-NT tox: qHTS for induction of synthetic lethality in tumor cells producing 2HG: qHTS for the HT-1080-NT fibrosarcoma cell line | HT-1080-NT fibrosarcoma viability, CellTiter-Glo ATP luminescence, 48 h | 360,000 tested, 1.6% active | Potency, µM (highest dose often 46.1 µM), inactives show top-dose activity, negative = less viability, most hits filed as cytotoxic;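 further: NT is the 2HG producing partner of a matched IDH1 knockdown line; potency means the concentration at half of the fitted maximal effect; 0% = DMSO-treated cells and -100% = media-only wells without cells; nearly all actives have a fitted effect of over 55% in size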
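Compounds were tested in concentration-response format on HT-1080-NT cells for 48 hours at 37 degrees C. Cell viability came from CellTiter-Glo luminescence; curves were classified by r2, response magnitude and activity.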
IL-1B inflam inh: qHTS for Inhibitors of Inflammasome Signaling: IL-1-beta AlphaLISA Primary Screen. THP-1 LPS/ATP IL-1B secretion, AlphaLISA, 16 h; hits give low values. activity change, % at 57.5 µM. 360,000 tested, 4.7% active; in the data active means activity change below about -50%; inconclusive means mostly about -30% to -49%
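Secreted IL-1B measured by AlphaLISA bead assay after 16 h compound exposure of THP-1 cells; compounds (final up to 57.5 uM) added 1 h before LPS (250 ng/mL) and ATP (1.25 mM) stimulation; lower signal means less secretion.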
TDP1 cell CPT: qHTS for Inhibitors of human tyrosyl-DNA phosphodiesterase 1 (TDP1): qHTS in cells in presence of CPT; 420,000 tested, 12% active; chicken DT40 Tdp1-/-;hTDP1 cells + 20 nM CPT, ATP luminescence, 48 h; Potency, µM (doses to about 46.2 µM), inactives show at the highest dose activity change, negative = growth inhibition, usual class: inhibitors; AID 686979, 2013; further: potency means the concentration at half of the fitted maximal effect; nearly all actives have a fitted effect of over 55% in size
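Chicken DT40 Tdp1-/- cells stably complemented with human TDP1 were seeded at 400 cells/well in medium containing 20 nM camptothecin, exposed to pin-transferred compounds, and grown at 37 °C for at least 48 hr. Viability was read as ATP luminescence.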
HT1080 IDH1KD tx: qHTS for induction of synthetic lethality in tumor cells producing 2HG: qHTS for the HT-1080-IDH1KD cell line. HT-1080 IDH1 knockdown viability, ATP luminescence, 48 h. Potency, µM (series often up to 46.1 µM), for inactives: at the top dose activity, negative = toxicity, actives largely listed as cytotoxic. 360,000 tested, 2% active. AID 686971, 2013;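 further: potency means the concentration at half of the fitted maximal effect; 0% = DMSO wells and -100% = cell-free medium wells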
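Using the IDH1-knockdown HT-1080 line run in the same batch and compound series as the NT line, viability after 48 h at 37 °C was determined by CellTiter-Glo luminescence and expressed as % activity.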
Active calls of the source: *; u = inconclusive; x = no result shown; [ ] = another dose, or the depositor's remark. Sampled rows, rich in hits. Any-hit rate of the full collection: about 19%. Unless noted, the call rests on the fitted dose curve; in most records, active means well fitted curve in the direction sought with a large enough effect; inconclusive means small, poorly fitted or top-dose-only effect, or another doubt; inactive means no such curve, though single readings can be large; an effect the other way counts as inactive or inconclusive. Unless noted, on the % scale 0 is the no-effect control and ±100 the full control effect.

SMILES	TDP1 cell noCPT	HT1080-NT tox	IL-1B inflam inh	TDP1 cell CPT	HT1080 IDH1KD tx
Cc1ccc(Cl)cc1N1CCN(CCCNC(=O)c2ccc3nc(N4CCCCC4)sc3c2)CC1	12µM*	x	x	21µM*	x
COc1ccc(NC(=O)C2CCCN2S(=O)(=O)c2ccc3c(c2)CCC(=O)N3)cc1Cl (configuration not stated)	-23%	6%	38	-19%	10%
CCOc1cc(/C=N/NC(=O)c2ccccc2-n2cccc2)ccc1O	u	u	30	u	u
O=C1N(c2ccccc2)C[C@@H]2C[C@@H](c3cccs3)N3CCC[C@@]123	-28%	5%	-5	-24%	-3%
Cc1ccc(S(=O)(=O)CCC(=O)N2CCN(c3ccc(Cl)cc3)CC2)cc1	21µM*	2%[9.24 µM]	0	13µM*	-25%
COc1ccc(CCNc2c([N+](=O)[O-])ncn2C)cc1OC	-1%	1%	2	-2%	-13%
CN(C1=NS(=O)(=O)N=C(N(C)c2ccccc2)O1)c1ccccc1	u	u	-102*	u	u
O=C(NCCN1Cc2ccccc2OC(c2ccsc2)C1)c1ccc2[nH]ccc2c1 (configuration not stated)	-25%	x	x	-2%[9.04 µM]	x
O=S(=O)(/N=C(/Nc1cccc2ccccc12)c1ccccc1)c1ccc(F)cc1	u	-9%	-3	u	-5%
Cc1ccc(C2(CC(=O)N3CCCC3)CCOC(C(C)C)C2)cc1 (configuration not stated)	u	5%	1	u	2%
CCCNS(=O)(=O)c1cc2c(cc1Br)CCN2C(=O)CC	-8%	11%	12	-15%	22%
CCCCN([C@H](CO)C(C)C)S(=O)(=O)c1ccccc1Br	21µM*	-3%	0	u	-3%
COc1ccccc1NC(=O)N(C)C[C@@H]1OCc2ccccc2-c2c(n(C)c3ccccc23)C(=O)N([C@H](C)CO)C[C@@H]1C	23µM*	-12%	-30	21µM*	11%
CC1(C)Oc2ccc3ccc(=O)oc3c2CC1=O	-25%[9.04 µM]	x	x	-20%[9.04 µM]	x
COc1ccc(C(=O)/C=C/c2cn(CC(O)CN3CCOCC3)c3ccccc23)cc1 (configuration not stated)	u	u	-93*	u	u
CN(C)CCOC1(Cc2ccc(F)cc2)CCC(C(C)(C)C)CC1 (configuration not stated)	18µM*	-20%	-104*	u	-11%
O=c1oc2ccccc2n1Cc1ccccc1Cl	u	-22%	14	-9%	-1%
CCOC(=O)N1CCC2(CC1)NCCc1c2[nH]c2ccccc12	-19%	-8%	3	-2%	0%
COC(=O)[C@@]12CCCCN1[C@H](c1ccc(-c3ccc(Cl)c(Cl)c3)cc1)[C@H]1C(=O)N(C)C(=O)[C@H]12	16µM*	-3%	0	12µM*	11%
CC[C@@]12C(=O)N(c3cccc(F)c3)C(=O)N1[C@H](c1ccc(Cl)cc1)[C@@H]1C(=O)N(C3CCCCC3)C(=O)[C@@H]12	u	-29%	0	u	-29%
CCn1ccnc1CN1CCN(CCC(C)C)C(CCO)C1 (configuration not stated)	-1%	-7%	16	-2%	-6%
O=C(NNC(=O)c1ccccc1O)c1cc2ccccc2o1	23µM*	-14%	99	u	-11%
Oc1ccc(C2Nc3cccc4cccc(c34)N2)c(O)c1	26µM*	-23%	-4	4.1µM*	u
CCCOc1ccc2nc(NC(=O)OC)[nH]c2c1	0.15µM*	x	x	0.094µM*	x
